System: Vero E6 infected with SARS-CoV-2
Experiment: inhibition of SARS-CoV-2 cytopathic effect; higher = more antiviral protection, active = above 15
Settings: 48 h

Measured: inhibition of SARS-CoV-2 cytopathic effect

COc1cc(C=O)ccc1O [vanillin]
inactive: 1 nM 1.74% | 8.33 nM 0.89% | 100 nM 1.04% | 833.33 nM -1.54% | 10000 nM -2.8%

Cc1[nH]c2ccccc2c1CCNC(=O)c1cccs1
active: 10000 nM 16%
inactive: 1 nM -3.95% | 8.33 nM -2.61% | 100 nM -2.69% | 833.33 nM 1.32%

N#Cc1ccc(N2N=C3c4ccc(C(=O)O)cc4CC[C@@H]3[C@@H]2C2CCCC2)cc1Cl
inactive: 1 nM 7.07% | 833.33 nM 4.59% | 10000 nM 10.2%
active: 8.33 nM 18% | 100 nM 18.3%

O=c1cc(-c2ccc(O)c(O)c2)oc2cc(O)cc(O)c12 [luteolin]
inactive: 1 nM 1.96% | 8.33 nM 0.53% | 100 nM -1.61% | 833.33 nM -0.15% | 10000 nM 7.72%

CC1=C(/C=C/C(C)=C/C=C/C(C)=C/C=C/C=C(C)/C=C/C=C(C)/C=C/C2=C(C)C(=O)[C@@H](O)CC2(C)C)C(C)(C)C[C@H](O)C1=O [astaxanthin]
inactive: 1 nM -9.22% | 8.33 nM -11% | 100 nM -9.1% | 833.33 nM -8.76% | 10000 nM -11.5%

CN(C)C(=O)C(=O)c1cn(C)c2cc(Cl)c(C(=O)N3CCC(Cc4ccc(F)cc4)CC3)cc12
inactive: 1 nM 2.15% | 8.33 nM -1.11% | 100 nM -2.84% | 833.33 nM -2.05% | 10000 nM 6.33%

O=C1c2cccc3c2[C@H](CCC3)CN1[C@@H]1CN2CCC1CC2 [palonosetron]
inactive: 1 nM -2.25% | 8.33 nM -0.74% | 100 nM -0.65% | 833.33 nM -0.13% | 10000 nM -0.75%

— the supplement of paper PMC13380429
